Results on 16 molecules are retold here after PubChem BioAssay (NCI).

Among the test systems are T-47D breast; BT-549 breast; MDA-MB-435 melanoma; SW-620 colon; MCF7 breast; HCT-116 colon; HCC-2998 colon; KM12 colon.
Assay in all cases: NCI-60 one-dose screen, 48 h (100 = growth as untreated, 0 = no growth, -100 = all killed)
Settings in all cases: 10 µM unless noted

The structures appear in SMILES notation. This is part of a sample that, as a whole, favours compounds with a hit. Of some 83,000 tested, about 20% had one in any assay.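 The endpoint reported here, percent growth, reads 100 for growth as untreated, 0 for no net growth and -100 for all cells dead.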 Values without a mark were called inactive. Active and inactive are the calls of the source. How the source made its calls: active means growth percent below 10; inactive means the rest.

Consider `CCCCC1CCCCN1C(=O)OCC` (stereo not drawn), for which the growth with T-47D breast was 89.2%; in the test on BT-549 breast it was 73.9%; with MDA-MB-435 melanoma, 111%; in the test on SW-620 colon, 106%; in the test on MCF7 breast, 107%; in the test on HCT-116 colon, 94%. Also, the figures for the growth in the test with HCC-2998 colon and in the test with KM12 colon were 101% and 123%, respectively.
Regarding `O=C(N/N=C/c1ccncc1)c1ccc(C(F)(F)F)nc1Nc1cccc(C(F)(F)F)c1`, the growth was 25.6% in the test with T-47D breast; 23.8% in the test with BT-549 breast; 36.4% with MDA-MB-435 melanoma; 14.8% with SW-620 colon; -14.5% (active) with MCF7 breast; 11.1% with HCT-116 colon. The growth in the test on HCC-2998 colon was -40.3% (active); with KM12 colon, 20.9%.
Regarding `Cc1cccc(Cc2cnc(NC(=O)c3ccc4nnsc4c3)s2)c1`, the growth is 57.8% with T-47D breast; 105% in the test with BT-549 breast; 82.7% with MDA-MB-435 melanoma; 80.5% with SW-620 colon; 95% with MCF7 breast; 87.7% in the test with HCT-116 colon. Besides, the growth with HCC-2998 colon is 87.5%; in the test on KM12 colon, 77.9%.
`COc1cc(/C=C/C(=O)c2ccc(Nc3nc(Nc4ccc(F)cc4)nc(Nc4ccc(Cl)cc4)n3)cc2)cc(OC)c1OC`: the growth in the test with T-47D breast is 61.9%; in the test on BT-549 breast, 54.8%; with MDA-MB-435 melanoma, 69.3%; in the test on SW-620 colon it was 35.3%; in the test with MCF7 breast it was 28.5%; in the test with HCT-116 colon, 22.9%. Further, the growth is -1.48% (active) in the test with HCC-2998 colon and 56% in the test on KM12 colon.
`COc1cc(/C=C/C(=O)N2CCN(C(=O)c3cc(OC)c(OC)c(OC)c3)CC2)ccc1OCCCN1C(=O)c2cccc3cccc(c23)C1=O`: the growth is 61.9% in the test with T-47D breast; 108% in the test with BT-549 breast; 95.6% in the test on MDA-MB-435 melanoma; 100% in the test on SW-620 colon; 90.4% with MCF7 breast; 81.4% in the test with HCT-116 colon. Also, the growth with HCC-2998 colon is 99.7%; in the test on KM12 colon, 79.6%.
Take `CCCCCCCCCOc1c(OC)cc(C2CC(=O)Nc3c2c(C)nn3-c2nc3ccccc3[nH]2)cc1OC` (stereo not drawn): the growth is -11% (active) with T-47D breast; -16.7% (active) in the test with BT-549 breast; -47.4% (active) with MDA-MB-435 melanoma; -29.2% (active) in the test with SW-620 colon; 4.28% (active) with MCF7 breast; 0.609% (active) in the test on HCT-116 colon. The growth is 10% in the test on HCC-2998 colon and -53.1% (active) in the test on KM12 colon.
Take `COc1cccc(-c2nc3sccn3c2-c2ccnc(NCCNS(=O)(=O)c3ccc(C(F)(F)F)cc3)c2)c1`: the growth with T-47D breast is 5.15% (active); with BT-549 breast, 10.4%; in the test with MDA-MB-435 melanoma it was 33.6%; in the test on SW-620 colon, 64.9%; in the test with MCF7 breast, 19.5%; with HCT-116 colon it was 27.9%. Moreover, the growth with HCC-2998 colon was 70%; in the test on KM12 colon, 26.4%.
As for `Fc1c[c-]c(-c2ccccn2)c(F)c1.[CH3-].[Pt+2].c1ccc(P(C[PH+](c2ccccc2)c2ccccc2)c2ccccc2)cc1`, the growth in the test with T-47D breast was -5.03% (active); with BT-549 breast, -28.1% (active); in the test with MDA-MB-435 melanoma it was -51.8% (active); with SW-620 colon it was -63.5% (active); in the test with MCF7 breast it was 6.04% (active); in the test on HCT-116 colon it was -66% (active). The growth in the test on HCC-2998 colon was -27.5% (active); in the test with KM12 colon, -40.6% (active).
Consider `CCSC1=NC2C(N(CC)C(=O)N2CC)N1/N=C/C=C/c1ccccc1[N+](=O)[O-]` (stereo not drawn), for which the growth in the test with T-47D breast is 63.3%; with BT-549 breast, 10.1%; with MDA-MB-435 melanoma, -37.4% (active); in the test with SW-620 colon, 16.7%; in the test on MCF7 breast, 12.3%; with HCT-116 colon it was 4.16% (active). Also, the growth in the test on HCC-2998 colon is 11%; in the test on KM12 colon, 10.1%.
As for `O=Cc1ccc(O)c2ncccc12`, the growth in the test with T-47D breast was 22.8%; in the test with BT-549 breast, -1.72% (active); in the test with MDA-MB-435 melanoma it was 60.3%; with SW-620 colon, 21.5%; with MCF7 breast it was 7.29% (active); in the test on HCT-116 colon, -7.5% (active). The growth was 86.6% with HCC-2998 colon and 69.6% with KM12 colon.
As for `Cc1ccc(N2CCN(C(=S)c3cccs3)CC2)cc1`, the growth in the test with T-47D breast was 86.2%; in the test on BT-549 breast it was 74.2%; with MDA-MB-435 melanoma, 109%; with SW-620 colon it was 108%; in the test with MCF7 breast, 89.3%; in the test on HCT-116 colon it was 93.2%. Further, the growth in the test on HCC-2998 colon is 94.3%; in the test on KM12 colon, 113%.
As to `COc1cc(C2CC(c3ccc(Nc4ccnc5cc(Cl)ccc45)cc3)=NN2C=O)cc(OC)c1OC` (stereo not drawn), the growth in the test on T-47D breast is 83.2%; in the test on BT-549 breast it was 37%; in the test with MDA-MB-435 melanoma, 30.5%; in the test with SW-620 colon, 84%; in the test on MCF7 breast it was 46.3%; in the test with HCT-116 colon, 13.5%. In the test on KM12 colon, the growth is 68%.
As for `COc1cccc(-c2nn(-c3ccccc3)cc2-c2ccnc(NCCNC(=O)Nc3ccccc3)c2)c1`, the growth was 20.3% with T-47D breast; 30.2% in the test with BT-549 breast; 42.9% in the test on MDA-MB-435 melanoma; 71.9% in the test with SW-620 colon; 56.6% in the test on MCF7 breast; 35.3% in the test with HCT-116 colon. Besides, the growth with KM12 colon is 37.6%.
For the molecule `Cc1cc(NCc2cc(Nc3ccnc4cc(Cl)ccc34)ccc2F)nc(N2CCN(c3ccccc3)CC2)n1`, the growth with T-47D breast is 24.5%; with BT-549 breast, 70.1%; with MDA-MB-435 melanoma it was 38.8%; with SW-620 colon it was 46.1%; with MCF7 breast, 23.9%; in the test on HCT-116 colon, 1.74% (active). Besides, the growth in the test on KM12 colon is 69.2%.
As for `CC(=O)N1C(=S)NC(=O)C1Cn1c(-c2ccccc2)nc2ccccc21` (stereo not drawn), the growth was 95.3% in the test on T-47D breast; 109% with BT-549 breast; 100% with MDA-MB-435 melanoma; 103% with SW-620 colon; 88.7% with MCF7 breast; 90.2% in the test with HCT-116 colon. Besides, the growth with KM12 colon is 100%.
Turning to `CC(C)(C)OC(=O)Nc1ccc2c(c1)C(NC(=O)Nc1cccc(C#N)c1)CC(C)(C)O2` (stereo not drawn), the growth was 34.2% in the test with T-47D breast; 29% with BT-549 breast; 39.4% in the test with MDA-MB-435 melanoma; 48.7% in the test with SW-620 colon; 32.1% with MCF7 breast; 30.7% with HCT-116 colon. For the same molecule, in the test with KM12 colon, the growth is 49.5%.
